Binding signal data for seven sequences are collected here from publication PMC11006913.

Holding throughout (experiment): PBM; 200 nM protein, PBS
Common to all, as to conditions: dsDNA, one strand shown

Assay [1] addresses HESX1 (Homo sapiens, UniProt Q9UBX0 95-180, R165K).
The target in assay [2] is SHOX (Homo sapiens, UniProt O15266 103-189).
Assay [3] addresses HESX1 (Homo sapiens, UniProt Q9UBX0 95-180).
In assay [4] the target is SHOX (Homo sapiens, UniProt O15266 103-189, R173C).
Assay [5] has as its target HESX1 (Homo sapiens, UniProt Q9UBX0 95-180, R109Q).
In assay [6] the target is HESX1 (Homo sapiens, UniProt Q9UBX0 95-180, P111T).
Sequence of HESX1 (Homo sapiens, UniProt Q9UBX0 95-180, P111T) (Q9UBX0 95-180 P111T): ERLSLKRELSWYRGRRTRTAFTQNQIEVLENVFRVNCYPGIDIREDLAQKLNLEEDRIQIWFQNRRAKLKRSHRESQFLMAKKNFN
Assay [7] has as its target HESX1 (Homo sapiens, UniProt Q9UBX0 95-180, F115L).
Another assay concerns the target ALX4 (Homo sapiens, UniProt Q9H161 200-286, Q225E).
The target in the next assay is MSX2 (Homo sapiens, UniProt P35548 130-214, R199I).
Sequence of MSX2 (P35548 130-214 R199I): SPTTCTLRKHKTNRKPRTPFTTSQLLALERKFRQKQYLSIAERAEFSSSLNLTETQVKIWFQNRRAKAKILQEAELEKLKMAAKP
Assay [8] deals with ALX1 (Homo sapiens, UniProt Q15699 118-204, L144V).
Sequence of ALX1 (Homo sapiens, UniProt Q15699 118-204, L144V) (Q15699 118-204 L144V): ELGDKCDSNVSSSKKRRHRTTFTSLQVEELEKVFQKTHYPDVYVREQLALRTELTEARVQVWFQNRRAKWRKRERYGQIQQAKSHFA
The target in assay [9] is ALX3 (Homo sapiens, UniProt O95076 139-225, N203Q).
Sequence of ALX3 (Homo sapiens, UniProt O95076 139-225, N203Q) (O95076 139-225 N203Q): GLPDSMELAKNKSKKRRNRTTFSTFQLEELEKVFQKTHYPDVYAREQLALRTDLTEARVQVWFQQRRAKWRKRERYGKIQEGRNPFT
Assay [10] deals with ALX1 (Homo sapiens, UniProt Q15699 118-204, L144R).
Sequence of ALX1 (Homo sapiens, UniProt Q15699 118-204, L144R) (Q15699 118-204 L144R): as the sequence (Q15699 118-204 L144V) above, with V27R counted along it
The target in assay [11] is ALX3 (Homo sapiens, UniProt O95076 139-225).
Sequence of ALX3 (Homo sapiens, UniProt O95076 139-225) (O95076 139-225): as the sequence (O95076 139-225 N203Q) above, with Q65N counted along it
The target in assay [12] is PROP1 (Homo sapiens, UniProt O75360 56-141).
Sequence of PROP1 (Homo sapiens, UniProt O75360 56-141) (O75360 56-141): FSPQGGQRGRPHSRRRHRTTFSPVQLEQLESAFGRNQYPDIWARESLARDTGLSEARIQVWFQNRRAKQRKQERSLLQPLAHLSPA
Assay [13] has as its target PROP1 (Homo sapiens, UniProt O75360 56-141, R99H).
Assay [14] concerns the target ALX3 (Homo sapiens, UniProt O95076 139-225, L168Q).
Assay [15] deals with ALX3 (Homo sapiens, UniProt O95076 139-225, L168V).
Sequence of ALX3 (Homo sapiens, UniProt O95076 139-225, L168V) (O95076 139-225 L168V): as the sequence (O95076 139-225 N203Q) above, with L30V, Q65N counted along it
Assay [16] concerns the target PROP1 (Homo sapiens, UniProt O75360 56-141, F88S).
The target in assay [17] is ALX1 (Homo sapiens, UniProt Q15699 118-204).
Sequence of ALX1 (Homo sapiens, UniProt Q15699 118-204) (Q15699 118-204): as the sequence (Q15699 118-204 L144V) above, with V27L counted along it
For assay [18], the target named is ALX3 (Homo sapiens, UniProt O95076 139-225, N203S).
Sequence of ALX3 (Homo sapiens, UniProt O95076 139-225, N203S) (O95076 139-225 N203S): as the sequence (O95076 139-225 N203Q) above, with Q65S counted along it

Sequence of ALX4 (Q9H161 200-286 Q225E): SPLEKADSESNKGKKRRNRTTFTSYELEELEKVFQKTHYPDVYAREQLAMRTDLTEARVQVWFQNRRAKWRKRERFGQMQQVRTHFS
Sequence of SHOX (Homo sapiens, UniProt O15266 103-189) (O15266 103-189): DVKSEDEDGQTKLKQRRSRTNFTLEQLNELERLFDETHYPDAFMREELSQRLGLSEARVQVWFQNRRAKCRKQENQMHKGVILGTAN
Sequence of HESX1 (Homo sapiens, UniProt Q9UBX0 95-180, F115L) (Q9UBX0 95-180 F115L): as the sequence (Q9UBX0 95-180 P111T) above, with T17P, F21L counted along it
Sequence of SHOX (Homo sapiens, UniProt O15266 103-189, R173C) (O15266 103-189 R173C): as the sequence (O15266 103-189) above, with R71C counted along it
Sequence of HESX1 (Homo sapiens, UniProt Q9UBX0 95-180, R109Q) (Q9UBX0 95-180 R109Q): as the sequence (Q9UBX0 95-180 P111T) above, with R15Q, T17P counted along it
Sequence of PROP1 (Homo sapiens, UniProt O75360 56-141, R99H) (O75360 56-141 R99H): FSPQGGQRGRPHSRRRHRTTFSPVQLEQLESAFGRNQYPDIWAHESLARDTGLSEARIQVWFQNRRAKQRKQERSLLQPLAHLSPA
Sequence of PROP1 (Homo sapiens, UniProt O75360 56-141, F88S) (O75360 56-141 F88S): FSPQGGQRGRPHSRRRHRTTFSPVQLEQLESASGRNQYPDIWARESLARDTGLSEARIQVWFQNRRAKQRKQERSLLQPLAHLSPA
Sequence of HESX1 (Homo sapiens, UniProt Q9UBX0 95-180) (Q9UBX0 95-180): as the sequence (Q9UBX0 95-180 P111T) above, with T17P counted along it
Sequence of ALX3 (Homo sapiens, UniProt O95076 139-225, L168Q) (O95076 139-225 L168Q): as the sequence (O95076 139-225 N203Q) above, with L30Q, Q65N counted along it
Sequence of HESX1 (Homo sapiens, UniProt Q9UBX0 95-180, R165K) (Q9UBX0 95-180 R165K): as the sequence (Q9UBX0 95-180 P111T) above, with T17P, R71K counted along it

Take GAAGGCGC: the binding signal was 6.55 upbm affinity estimate (log intensity, higher = more binding, comparable within an allelic series) with HESX1 [1]; 7.24 upbm affinity estimate (log intensity, higher = more binding, comparable within an allelic series) with SHOX [2]; 6.36 upbm affinity estimate (log intensity, higher = more binding, comparable within an allelic series) in the assay with HESX1 [3]; 7.21 upbm affinity estimate (log intensity, higher = more binding, comparable within an allelic series) in the assay with SHOX [4]; 6.47 upbm affinity estimate (log intensity, higher = more binding, comparable within an allelic series) with HESX1 [5]; 6.47 upbm affinity estimate (log intensity, higher = more binding, comparable within an allelic series) with HESX1 [6]. The binding signal with HESX1 [7] is 6.58 upbm affinity estimate (log intensity, higher = more binding, comparable within an allelic series).

As for ATTAATGC, the binding signal is 8.93 upbm affinity estimate (log intensity, higher = more binding, comparable within an allelic series) with HESX1 [1] and 9.02 upbm affinity estimate (log intensity, higher = more binding, comparable within an allelic series) in the assay with HESX1 [3].

As to AATTATAA, the binding signal with HESX1 [1] is 11.6 upbm affinity estimate (log intensity, higher = more binding, comparable within an allelic series); with SHOX [2], 11.4 upbm affinity estimate (log intensity, higher = more binding, comparable within an allelic series); with ALX4, 13.1 upbm affinity estimate (log intensity, higher = more binding, comparable within an allelic series); in the assay with HESX1 [3] it was 11.7 upbm affinity estimate (log intensity, higher = more binding, comparable within an allelic series); with MSX2 it was 12.4 upbm affinity estimate (log intensity, higher = more binding, comparable within an allelic series); with ALX1 [8] it was 11.5 upbm affinity estimate (log intensity, higher = more binding, comparable within an allelic series). For the same sequence, the binding signal in the assay with ALX3 [9] is 8.51 upbm affinity estimate (log intensity, higher = more binding, comparable within an allelic series); with SHOX [4], 9.09 upbm affinity estimate (log intensity, higher = more binding, comparable within an allelic series); in the assay with ALX1 [10], 11.2 upbm affinity estimate (log intensity, higher = more binding, comparable within an allelic series); in the assay with ALX3 [11], 12.4 upbm affinity estimate (log intensity, higher = more binding, comparable within an allelic series); with PROP1 [12], 11 upbm affinity estimate (log intensity, higher = more binding, comparable within an allelic series); with HESX1 [5], 8.29 upbm affinity estimate (log intensity, higher = more binding, comparable within an allelic series). The binding signal with PROP1 [13] is 10.8 upbm affinity estimate (log intensity, higher = more binding, comparable within an allelic series); with ALX3 [14], 10.4 upbm affinity estimate (log intensity, higher = more binding, comparable within an allelic series); in the assay with HESX1 [6], 10.4 upbm affinity estimate (log intensity, higher = more binding, comparable within an allelic series); with ALX3 [15] it was 9.95 upbm affinity estimate (log intensity, higher = more binding, comparable within an allelic series); in the assay with PROP1 [16] it was 7.93 upbm affinity estimate (log intensity, higher = more binding, comparable within an allelic series); in the assay with HESX1 [7], 7.89 upbm affinity estimate (log intensity, higher = more binding, comparable within an allelic series). Besides, the binding signal with ALX1 [17] was 12.1 upbm affinity estimate (log intensity, higher = more binding, comparable within an allelic series); with ALX3 [18], 8.6 upbm affinity estimate (log intensity, higher = more binding, comparable within an allelic series).

As to CCAATTAG, the binding signal in the assay with HESX1 [1] is 13.5 upbm affinity estimate (log intensity, higher = more binding, comparable within an allelic series); with SHOX [2], 12.8 upbm affinity estimate (log intensity, higher = more binding, comparable within an allelic series); with ALX4, 13.6 upbm affinity estimate (log intensity, higher = more binding, comparable within an allelic series); with HESX1 [3], 13.4 upbm affinity estimate (log intensity, higher = more binding, comparable within an allelic series); with MSX2, 13.1 upbm affinity estimate (log intensity, higher = more binding, comparable within an allelic series); with ALX1 [8], 12 upbm affinity estimate (log intensity, higher = more binding, comparable within an allelic series). Moreover, the binding signal in the assay with ALX3 [9] is 8.31 upbm affinity estimate (log intensity, higher = more binding, comparable within an allelic series); with SHOX [4] it was 10.3 upbm affinity estimate (log intensity, higher = more binding, comparable within an allelic series); in the assay with ALX1 [10], 11.7 upbm affinity estimate (log intensity, higher = more binding, comparable within an allelic series); in the assay with ALX3 [11], 12.7 upbm affinity estimate (log intensity, higher = more binding, comparable within an allelic series); in the assay with PROP1 [12] it was 11.9 upbm affinity estimate (log intensity, higher = more binding, comparable within an allelic series); with HESX1 [5], 10.5 upbm affinity estimate (log intensity, higher = more binding, comparable within an allelic series). In addition, the binding signal with PROP1 [13] is 12.1 upbm affinity estimate (log intensity, higher = more binding, comparable within an allelic series); with ALX3 [14], 10.9 upbm affinity estimate (log intensity, higher = more binding, comparable within an allelic series); in the assay with HESX1 [6] it was 12.2 upbm affinity estimate (log intensity, higher = more binding, comparable within an allelic series); in the assay with ALX3 [15], 10.4 upbm affinity estimate (log intensity, higher = more binding, comparable within an allelic series); in the assay with PROP1 [16] it was 7.63 upbm affinity estimate (log intensity, higher = more binding, comparable within an allelic series); in the assay with HESX1 [7] it was 8.12 upbm affinity estimate (log intensity, higher = more binding, comparable within an allelic series). For the same sequence, the binding signal with ALX1 [17] was 12.7 upbm affinity estimate (log intensity, higher = more binding, comparable within an allelic series); with ALX3 [18], 8.47 upbm affinity estimate (log intensity, higher = more binding, comparable within an allelic series).

In the case of CAAATTAA, the binding signal with HESX1 [1] was 11.5 upbm affinity estimate (log intensity, higher = more binding, comparable within an allelic series); in the assay with SHOX [2], 11.7 upbm affinity estimate (log intensity, higher = more binding, comparable within an allelic series); with ALX4, 12.9 upbm affinity estimate (log intensity, higher = more binding, comparable within an allelic series); with HESX1 [3], 11.5 upbm affinity estimate (log intensity, higher = more binding, comparable within an allelic series); with ALX1 [8], 11.6 upbm affinity estimate (log intensity, higher = more binding, comparable within an allelic series); with ALX3 [9], 8.38 upbm affinity estimate (log intensity, higher = more binding, comparable within an allelic series). The binding signal with SHOX [4] is 9.3 upbm affinity estimate (log intensity, higher = more binding, comparable within an allelic series); with ALX1 [10] it was 11.1 upbm affinity estimate (log intensity, higher = more binding, comparable within an allelic series); with ALX3 [11], 12.4 upbm affinity estimate (log intensity, higher = more binding, comparable within an allelic series); in the assay with PROP1 [12], 11 upbm affinity estimate (log intensity, higher = more binding, comparable within an allelic series); in the assay with HESX1 [5], 8.49 upbm affinity estimate (log intensity, higher = more binding, comparable within an allelic series); with PROP1 [13], 10.7 upbm affinity estimate (log intensity, higher = more binding, comparable within an allelic series). Further, the binding signal was 10.4 upbm affinity estimate (log intensity, higher = more binding, comparable within an allelic series) in the assay with ALX3 [14]; 10.1 upbm affinity estimate (log intensity, higher = more binding, comparable within an allelic series) with HESX1 [6]; 9.81 upbm affinity estimate (log intensity, higher = more binding, comparable within an allelic series) in the assay with ALX3 [15]; 7.49 upbm affinity estimate (log intensity, higher = more binding, comparable within an allelic series) with PROP1 [16]; 7.67 upbm affinity estimate (log intensity, higher = more binding, comparable within an allelic series) in the assay with HESX1 [7]; 12.1 upbm affinity estimate (log intensity, higher = more binding, comparable within an allelic series) with ALX1 [17]. Also, the binding signal in the assay with ALX3 [18] is 8.48 upbm affinity estimate (log intensity, higher = more binding, comparable within an allelic series).

Regarding CCAATTAC, the binding signal in the assay with HESX1 [1] is 12.8 upbm affinity estimate (log intensity, higher = more binding, comparable within an allelic series); with SHOX [2] it was 12.2 upbm affinity estimate (log intensity, higher = more binding, comparable within an allelic series); with ALX4 it was 13.1 upbm affinity estimate (log intensity, higher = more binding, comparable within an allelic series); in the assay with HESX1 [3], 12.9 upbm affinity estimate (log intensity, higher = more binding, comparable within an allelic series); in the assay with MSX2 it was 12.8 upbm affinity estimate (log intensity, higher = more binding, comparable within an allelic series); in the assay with ALX1 [8], 11.8 upbm affinity estimate (log intensity, higher = more binding, comparable within an allelic series). Moreover, the binding signal with ALX3 [9] was 8.39 upbm affinity estimate (log intensity, higher = more binding, comparable within an allelic series); in the assay with SHOX [4] it was 9.4 upbm affinity estimate (log intensity, higher = more binding, comparable within an allelic series); with ALX1 [10], 11.4 upbm affinity estimate (log intensity, higher = more binding, comparable within an allelic series); with ALX3 [11], 12.5 upbm affinity estimate (log intensity, higher = more binding, comparable within an allelic series); with PROP1 [12], 11.5 upbm affinity estimate (log intensity, higher = more binding, comparable within an allelic series); with HESX1 [5], 9.36 upbm affinity estimate (log intensity, higher = more binding, comparable within an allelic series). For the same sequence, the binding signal is 11.7 upbm affinity estimate (log intensity, higher = more binding, comparable within an allelic series) with PROP1 [13]; 10.6 upbm affinity estimate (log intensity, higher = more binding, comparable within an allelic series) in the assay with ALX3 [14]; 11.3 upbm affinity estimate (log intensity, higher = more binding, comparable within an allelic series) with HESX1 [6]; 9.97 upbm affinity estimate (log intensity, higher = more binding, comparable within an allelic series) with ALX3 [15]; 7.57 upbm affinity estimate (log intensity, higher = more binding, comparable within an allelic series) with PROP1 [16]; 7.75 upbm affinity estimate (log intensity, higher = more binding, comparable within an allelic series) with HESX1 [7]. Also, the binding signal with ALX1 [17] was 12.5 upbm affinity estimate (log intensity, higher = more binding, comparable within an allelic series); with ALX3 [18] it was 8.51 upbm affinity estimate (log intensity, higher = more binding, comparable within an allelic series).

For the sequence AATTAGTA, the binding signal was 11.7 upbm affinity estimate (log intensity, higher = more binding, comparable within an allelic series) with HESX1 [1]; 11.6 upbm affinity estimate (log intensity, higher = more binding, comparable within an allelic series) with SHOX [2]; 12.9 upbm affinity estimate (log intensity, higher = more binding, comparable within an allelic series) with ALX4; 11.7 upbm affinity estimate (log intensity, higher = more binding, comparable within an allelic series) with HESX1 [3]; 12.3 upbm affinity estimate (log intensity, higher = more binding, comparable within an allelic series) with MSX2; 11.7 upbm affinity estimate (log intensity, higher = more binding, comparable within an allelic series) with ALX1 [8]. For the same sequence, the binding signal with ALX3 [9] is 8.49 upbm affinity estimate (log intensity, higher = more binding, comparable within an allelic series); with SHOX [4], 9.25 upbm affinity estimate (log intensity, higher = more binding, comparable within an allelic series); with ALX1 [10] it was 11.2 upbm affinity estimate (log intensity, higher = more binding, comparable within an allelic series); in the assay with ALX3 [11] it was 12.3 upbm affinity estimate (log intensity, higher = more binding, comparable within an allelic series); in the assay with PROP1 [12], 11 upbm affinity estimate (log intensity, higher = more binding, comparable within an allelic series); with HESX1 [5] it was 9.01 upbm affinity estimate (log intensity, higher = more binding, comparable within an allelic series). Also, the binding signal is 11 upbm affinity estimate (log intensity, higher = more binding, comparable within an allelic series) with PROP1 [13]; 10.4 upbm affinity estimate (log intensity, higher = more binding, comparable within an allelic series) in the assay with ALX3 [14]; 10.5 upbm affinity estimate (log intensity, higher = more binding, comparable within an allelic series) in the assay with HESX1 [6]; 9.94 upbm affinity estimate (log intensity, higher = more binding, comparable within an allelic series) in the assay with ALX3 [15]; 7.8 upbm affinity estimate (log intensity, higher = more binding, comparable within an allelic series) with PROP1 [16]; 7.68 upbm affinity estimate (log intensity, higher = more binding, comparable within an allelic series) with HESX1 [7]. For the same sequence, the binding signal with ALX1 [17] is 12.3 upbm affinity estimate (log intensity, higher = more binding, comparable within an allelic series); with ALX3 [18], 8.57 upbm affinity estimate (log intensity, higher = more binding, comparable within an allelic series).
